This is an account of results in PubChem BioAssay (NCATS).

Structures are written as SMILES. Results filed as inconclusive are left out. Calls of active or inactive are those of the source. Calls come from the whole dose curve; as a rule, active = well fitted inhibition curve with a large enough effect; inconclusive = small, poorly fitted or top-dose-only effect; inactive = flat fitted curve, though single readings scatter.

Holding throughout (assay): qHTS profiling for inhibitors of Plasmodium falciparum proliferation (AID 504749); note: nearly all actives have a fitted effect of over 60% in size
Holding throughout (settings): P. falciparum in erythrocytes, SYBR Green DNA, 72 h; series mostly up to 28.7 µM
(In qHTS, concentration-response curves come from the screen itself.)

Assay [1] concerns P94_40. The gist of the method: (§1)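 SYBR Green fluorescence of parasite DNA, read after lysis and overnight dark incubation, measured growth over 72 h in erythrocyte culture at 0.3% parasitemia and 2.5% hematocrit. Data normalised to DMSO and 0.29 uM artemisinin, with plate-drift correction.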
The subject of assay [2] is PAD. The gist of the method:
as §1

Assay [3] relates to PC15. The method in brief:
as §1

Assay [4] deals with PC26. The gist of the method:
as §1

For assay [5], the system named is PC49. The method in brief:
as §1

Assay [6] deals with SC27B. The gist of the method:
as §1

Assay [7] has as its system TAB109. The method in brief:
as §1

Assay [8] relates to TAB113. The method in brief: as §1
For assay [9], the system named is TAB165. The gist of the method:
as §1

Assay [10] relates to W2. The gist of the method: as §1
Potency is the fitted concentration of half-maximal effect.

For the compound `Cc1c(C(C)C)c(=O)n(-c2ccccc2)n1C`, the Potency entry in assay [1], in assay [2], in assay [3], in assay [4], in assay [5] and in assay [6] was “inactive” each time. Besides, the Potency entry in [7], in [8], in [9] and in [10] was “inactive” throughout.

In the case of `Cc1cc(=O)n(-c2ccccc2)n1C`, the Potency result in assay [1], in assay [2], in [3], in [4], in assay [5] and in assay [6] was “inactive” in each case. Moreover, the Potency entry in assay [7], in [8], in assay [9] and in [10] was “inactive” in each case.

With `O=C(O)c1cc2cc(Cc3cccnc3)ccc2o1`, the Potency result in assay [1], in assay [2], in assay [3], in assay [4], in assay [5] and in assay [6] was “inactive” each time. Besides, the Potency result in assay [7], in [8], in assay [9] and in [10] was “inactive” throughout.

Regarding `NCCC(O)(P(=O)(O)O)P(=O)(O)O`, the Potency result in assay [1], in assay [2], in [3], in [4], in assay [5] and in assay [6] was “inactive” in each case. In addition, the Potency entry in assay [7], in assay [8], in [9] and in [10] was “inactive” throughout.

As for `C#C[C@]1(OC(C)=O)CC[C@H]2[C@@H]3CCC4=C[C@@H](OC(C)=O)CC[C@@H]4[C@H]3CC[C@@]21C`, the Potency result in assay [1], in [2], in assay [3], in [4], in assay [5] and in assay [6] was “inactive” each time. In addition, the Potency entry in [7], in assay [8], in assay [9] and in assay [10] was “inactive” each time.

As for `CC(O)(P(=O)(O)O)P(=O)(O)O`, the Potency entry in assay [1], in assay [2], in assay [3], in [4], in assay [5] and in [6] was “inactive” each time. Also, the Potency result in assay [7], in assay [8], in assay [9] and in assay [10] was “inactive” in each case.

Turning to `NC(CO)(CO)CO`, the Potency entry in assay [1], in assay [2], in assay [3], in assay [4], in [5] and in assay [6] was “inactive” throughout. Besides, the Potency result in assay [7], in assay [8], in assay [9] and in assay [10] was “inactive” in each case.

Consider `COc1cc2c(cc1OC)C(C(C(=O)N(CCc1ccc(OC)c(OC)c1OC)CCc1ccc(OC)c(OC)c1OC)c1ccccc1)=NCC2` (stereo not drawn), for which the Potency is 2510 nM (active) in assay [1]; 1000 nM (active) in assay [2]; 2510 nM (active) in [3]; 4780 nM (active) in assay [4]; 1000 nM (active) in assay [5]; 2240 nM (active) in assay [6]. Also, the Potency is 3160 nM (active) in [7], 2820 nM (active) in [8], 1260 nM (active) in assay [9] and 1070 nM (active) in assay [10].

`CCCCCC=CCC=CCCCCCCCC(=O)OCC`: the Potency entry in assay [1], in assay [2], in assay [3], in [4], in assay [5] and in assay [6] was “inactive” throughout. Further, the Potency entry in [7], in assay [8], in assay [9] and in [10] was “inactive” each time.

Turning to `COc1cc(OC)cc(OC)c1`, the Potency entry in assay [1], in assay [2], in assay [3], in [4], in assay [5] and in assay [6] was “inactive” each time. Also, the Potency result in assay [7], in assay [8], in assay [9] and in assay [10] was “inactive” in each case.

Regarding `CCN(CC)C(=O)/C(C#N)=C/c1cc(O)c(O)c([N+](=O)[O-])c1`, the Potency result in [1], in assay [2], in assay [3], in [4], in assay [5] and in [6] was “inactive” each time. Further, the Potency result in assay [7], in assay [8] and in [10] was “inactive” in each case.

On to `C[C@@H]1C(=O)NC2=Nc3cccc(Cl)c3CN21`, for which the Potency result in assay [1], in [2], in [3], in assay [4], in assay [5] and in assay [6] was “inactive” each time. Further, the Potency entry in [7], in assay [9] and in assay [10] was “inactive” in each case.

For the compound `CCCCCCCCCCCCCCCCCC(=O)OCC(O)CO` (stereo not drawn), the Potency entry in assay [1], in [2], in assay [3], in [4], in assay [5] and in assay [6] was “inactive” in each case. Besides, the Potency result in [7], in assay [8], in assay [9] and in [10] was “inactive” in each case.

`CCOC(=O)COc1ccc2c(C)c(CCN(CC)CC)c(=O)oc2c1Cl`: the Potency entry in [1], in assay [2], in [3], in [4], in assay [5] and in [6] was “inactive” each time. For the same compound, the Potency result in assay [7], in [8] and in assay [10] was “inactive” each time.

Take `COCc1c(C(C)C)nc(C(C)C)c(/C=C/[C@@H](O)C[C@@H](O)CC(=O)O)c1-c1ccc(F)cc1`: the Potency result in assay [1], in assay [2], in [3], in assay [4], in assay [5] and in [7] was “inactive” in each case. Besides, the Potency entry in assay [8] and in assay [9] was “inactive” in each case.

In the case of `Nc1ccc(/C=C/c2ccc(N)cc2S(=O)(=O)O)c(S(=O)(=O)O)c1`, the Potency result in [1], in [2], in [3], in assay [4], in assay [5] and in [6] was “inactive” each time. Also, the Potency entry in [7], in [9] and in [10] was “inactive” each time.

For `CCCCCCC[N+](CC)(CC)CCCCc1ccc(Cl)cc1`, the Potency in assay [1] is 2000 nM (active); in assay [2], 3980 nM (active); in assay [3], 1580 nM (active); in [4] it was 2030 nM (active); in [5] it was 3160 nM (active); in assay [6], 2820 nM (active). Also, the Potency in [7] was 2000 nM (active); in assay [8], 2240 nM (active); in assay [9], 2000 nM (active); in assay [10], 1610 nM (active).

For the compound `COc1cc(C(=S)N2CCOCC2)cc(OC)c1OC`, the Potency result in [1], in assay [2], in assay [3], in assay [4], in assay [5] and in [6] was “inactive” throughout. For the same compound, the Potency entry in assay [7], in assay [8] and in [10] was “inactive” throughout.
